The list is not random: actives were taken first. Their share in the collection is about 19%.
IL-1B inflam inh = qHTS for Inhibitors of Inflammasome Signaling: IL-1-beta AlphaLISA Primary Screen | THP-1 LPS/ATP IL-1B secretion, AlphaLISA, 16 h; hits give low values | activity change, % at 57.5 µM | actives 4.7% (n = 360,000) | AID 743279, 2014; in the data active means activity change below about -50%; inconclusive means mostly about -30% to -49%
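Secreted IL-1B measured by AlphaLISA bead assay after 16 h compound exposure of THP-1 cells; compounds (final up to 57.5 uM) added 1 h before LPS (250 ng/mL) and ATP (1.25 mM) stimulation; lower signal means less secretion.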
DT40 TDP1 CPT = qHTS for Inhibitors of human tyrosyl-DNA phosphodiesterase 1 (TDP1): qHTS in cells in presence of CPT; chicken DT40 Tdp1-/-;hTDP1 cells + 20 nM CPT, ATP luminescence, 48 h; Potency, µM (top dose mostly 46.2 µM), usual class: inhibitors; actives 12% (n = 420,000); AID 686979, 2013; further: nearly all actives have a fitted effect of over 55% in size
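Chicken DT40 Tdp1-/- cells stably complemented with human TDP1 were seeded at 400 cells/well in medium containing 20 nM camptothecin, exposed to pin-transferred compounds, and grown at 37 °C for at least 48 hr. Viability was read as ATP luminescence.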
DT40 TDP1 no CPT = qHTS for Inhibitors of human tyrosyl-DNA phosphodiesterase 1 (TDP1): qHTS in cells in absence of CPT; actives 15% (n = 420,000); Potency, µM (top dose mostly 46.2 µM), usual class: inhibitors; DT40 Tdp1-/- hTDP1 cells, no CPT, ATP luminescence, 48 h; further: nearly all actives have a fitted effect of over 55% in size
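No-CPT arm: Tdp1-/-;hTDP1 DT40 cells (400/well) plus compounds, incubated ≥48 hr at 37 °C. Readout CellTiter-Glo luminescence.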
ELG1 DNA repair = qHTS screen for small molecules that inhibit ELG1-dependent DNA repair in human embryonic kidney (HEK293T) cells expressing luciferase-tagged ELG1 | HEK293T ELG1-luciferase reporter, luminescence, 16 h; DNA damage induced by 5-fluorouridine | Potency, µM (doses to about 46.1 µM), hits mostly inhibitors | actives 2.3% (n = 330,000) | AID 504467, 2011; further: nearly all actives have a fitted effect of over 55% in size
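Reporter activity after DNA damage by 5-fluorouridine is monitored. Compound-treated cells incubate 16 hr at 37 °C, then ONE-Glo is added for 30 min before luminescence reading.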
HT1080 IDH1KD tx = qHTS for induction of synthetic lethality in tumor cells producing 2HG: qHTS for the HT-1080-IDH1KD cell line | actives 2% (n = 360,000) | HT-1080 IDH1 knockdown viability, ATP luminescence, 48 h | Potency, µM (doses to about 46.1 µM), usual class: cytotoxic
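Luminescent ATP read-out (CellTiter-Glo, 10 min at room temperature) after 48 h compound exposure at 37 °C gave viability of IDH1-knockdown HT-1080 cells. Activity was normalised to DMSO and cell-free wells, then fitted as concentration-response curves.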
HT1080NT lethal = qHTS for induction of synthetic lethality in tumor cells producing 2HG: qHTS for the HT-1080-NT fibrosarcoma cell line | HT-1080-NT fibrosarcoma viability, CellTiter-Glo ATP luminescence, 48 h | Potency, µM (top dose mostly 46.1 µM), hits mostly cytotoxic | actives 1.6% (n = 360,000) | AID 686970, 2013;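 further: NT is the 2HG producing partner of a matched IDH1 knockdown line; nearly all actives have a fitted effect of over 55% in size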
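Viability of the 2HG-overproducing fibrosarcoma line after 48 hours of compound exposure at 37 degrees C was determined by luminescence with CellTiter-Glo, and concentration-effect curves were then fitted and categorized.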
A number is an active result. Unless noted, the call rests on the fitted dose curve; in most records, active means well fitted curve in the direction sought with a large enough effect; inconclusive means small, poorly fitted or top-dose-only effect, or another doubt; inactive means no such curve, though single readings can be large; an effect the other way counts as inactive or inconclusive.

For CCOC(=O)N1CCN(Cc2nc(N)nc(Nc3ccc(Oc4ccccc4)cc3)n2)CC1 the results were IL-1B inflam inh inactive, DT40 TDP1 CPT inconclusive, DT40 TDP1 no CPT 16.4µM, ELG1 DNA repair 11.6µM, HT1080 IDH1KD tx inconclusive and HT1080NT lethal 16.4µM.
Screening CCC(=O)Nc1ccc(NC(=O)CSc2nnnn2Cc2ccccc2)cc1C returned IL-1B inflam inh inactive, DT40 TDP1 CPT inactive, DT40 TDP1 no CPT inactive, ELG1 DNA repair inactive, HT1080 IDH1KD tx inactive and HT1080NT lethal inactive.
`CCc1ccc(NCc2cccn2-c2nnc(N3CCCCCC3)s2)cc1` gave DT40 TDP1 CPT 21µM and DT40 TDP1 no CPT 16µM.
Screening CCOc1ccc(C(=O)Nc2nnc(S(=O)(=O)Nc3ccccc3)s2)cc1 returned DT40 TDP1 CPT inactive and DT40 TDP1 no CPT inconclusive.
`O=S1(=O)C=C[C@@H](CO)N1Cc1ccc(Br)cc1` gave IL-1B inflam inh inactive, DT40 TDP1 CPT inactive, DT40 TDP1 no CPT inactive, HT1080 IDH1KD tx inactive and HT1080NT lethal inactive.
CCOC(=O)CSc1nc(=O)n2cc(C)ccc2n1 was read as IL-1B inflam inh inactive, DT40 TDP1 CPT inactive, DT40 TDP1 no CPT inactive, ELG1 DNA repair inactive, HT1080 IDH1KD tx inactive and HT1080NT lethal inactive.
Screening CCOc1cc(C(C(=O)NCC2CCCO2)N(C(=O)Cn2nnc3ccccc32)c2ccc(C(C)=O)cc2)ccc1O (stereo not drawn) returned IL-1B inflam inh inactive, DT40 TDP1 CPT inactive, DT40 TDP1 no CPT inactive, ELG1 DNA repair inactive, HT1080 IDH1KD tx inactive and HT1080NT lethal inactive.
`CC1(Cc2cc(Cl)ccc2C(F)(F)F)C(=O)Nc2cc(C(F)(F)F)ccc21` (stereo not drawn) gave IL-1B inflam inh inactive, DT40 TDP1 CPT 23µM, DT40 TDP1 no CPT 15µM, HT1080 IDH1KD tx 21µM and HT1080NT lethal inconclusive.
`Cc1ccc(N(C)C(=O)C2CCN(S(=O)(=O)c3cn(C)cn3)CC2)cc1` gave DT40 TDP1 CPT inactive and DT40 TDP1 no CPT inactive.
Screening COc1ccc(N2CCN(C(=O)C3CCCN(S(=O)(=O)c4cccc5cccnc45)C3)CC2)cc1 (stereo not drawn) returned IL-1B inflam inh inactive, DT40 TDP1 CPT 16µM, DT40 TDP1 no CPT inconclusive, ELG1 DNA repair inconclusive, HT1080 IDH1KD tx inactive and HT1080NT lethal inactive.
COc1ccc(/C=N/NC(=O)c2[nH]c3ccc(Cl)cc3c2-c2ccccc2)c(C(=O)O)c1OC was read as IL-1B inflam inh inactive, DT40 TDP1 CPT inactive, DT40 TDP1 no CPT inconclusive, ELG1 DNA repair inactive, HT1080 IDH1KD tx inconclusive and HT1080NT lethal inactive.
For O=c1cc(CCl)nc2sc3ccccc3n12 the results were IL-1B inflam inh -59, DT40 TDP1 CPT inconclusive, DT40 TDP1 no CPT inconclusive, ELG1 DNA repair inactive, HT1080 IDH1KD tx inconclusive and HT1080NT lethal 16µM.
`OC[C@H]1OC(O)[C@H](O)[C@@H]1O` (stereo partly drawn) gave IL-1B inflam inh inactive, DT40 TDP1 CPT inactive, DT40 TDP1 no CPT inactive, ELG1 DNA repair inactive, HT1080 IDH1KD tx inactive and HT1080NT lethal inconclusive.
Screening CCc1nc2ccc(C(=O)NCc3ccccc3OC)cn2c1N(C)Cc1ccc(N(C)C)cc1 returned IL-1B inflam inh inactive, DT40 TDP1 CPT 21µM, DT40 TDP1 no CPT 21µM, HT1080 IDH1KD tx inactive and HT1080NT lethal inactive.
CC1(c2ccc3c(c2)OCCO3)NC(=O)N(CC(=O)Nc2ccccc2)C1=O (stereo not drawn) was read as IL-1B inflam inh inactive, DT40 TDP1 CPT inactive, DT40 TDP1 no CPT inactive, ELG1 DNA repair inconclusive, HT1080 IDH1KD tx inactive and HT1080NT lethal inactive.
Screening CCOC(=O)c1sc(N2C(=O)C(O)=C(C(=O)c3ccc(C)o3)C2c2ccc(OC)c(OC)c2)nc1C (stereo not drawn) returned IL-1B inflam inh inactive, DT40 TDP1 CPT 23µM, DT40 TDP1 no CPT inconclusive, ELG1 DNA repair inactive, HT1080 IDH1KD tx inactive and HT1080NT lethal inactive.
COc1cccc(-c2ccc3c(N)c(C(=O)Nc4ccccc4C)sc3n2)c1 was read as DT40 TDP1 CPT inconclusive and DT40 TDP1 no CPT 23µM.
Screening CCn1c(SCC(=O)N2CCOCC2)nc2sc3c(c2c1=O)CCCC3 returned IL-1B inflam inh inactive, DT40 TDP1 CPT inconclusive, DT40 TDP1 no CPT 18µM, ELG1 DNA repair inactive, HT1080 IDH1KD tx inactive and HT1080NT lethal inactive.
Screening O=C(Cc1cccs1)N=Nc1c(O)[nH]c2ccc(Br)cc12 returned IL-1B inflam inh inactive, DT40 TDP1 CPT 25.9µM, DT40 TDP1 no CPT inconclusive, ELG1 DNA repair inactive, HT1080 IDH1KD tx inactive and HT1080NT lethal inactive.
`Cc1cc(SCC(=O)Nc2cccc(S(=O)(=O)NC3=NCCCCC3)c2)c(C)cc1Br` gave IL-1B inflam inh -64, DT40 TDP1 CPT inactive, DT40 TDP1 no CPT inconclusive, ELG1 DNA repair inconclusive, HT1080 IDH1KD tx 13µM and HT1080NT lethal inconclusive.
Screening O=C(CCC1CCCN(C(=O)Cc2cccc(F)c2)C1)N1CCN(c2ccccn2)CC1 (stereo not drawn) returned IL-1B inflam inh inactive, DT40 TDP1 CPT inactive, DT40 TDP1 no CPT inactive, ELG1 DNA repair inconclusive, HT1080 IDH1KD tx inactive and HT1080NT lethal inactive.
Screening COc1ccc(CNC(=O)C2CCN(S(=O)(=O)c3ccc4c(c3)C(C)(C)C(=O)N4C)CC2)cc1 returned IL-1B inflam inh inactive, DT40 TDP1 CPT inactive, DT40 TDP1 no CPT inconclusive, ELG1 DNA repair inactive, HT1080 IDH1KD tx inactive and HT1080NT lethal inactive.
Cc1cccc2sc(N(CCN3CCOCC3)C(=O)CCS(=O)(=O)c3ccccc3)nc12 was read as IL-1B inflam inh -98.0, DT40 TDP1 CPT 16.4µM, DT40 TDP1 no CPT 20.6µM, ELG1 DNA repair inactive, HT1080 IDH1KD tx inactive and HT1080NT lethal inactive.
COC(=O)[C@]12CCCCC=C1N(CCc1ccc(OC)c(OC)c1)C(=O)[C@H](CC(=O)NCCc1ccccc1OC)C2 was read as IL-1B inflam inh inconclusive, DT40 TDP1 CPT inconclusive, DT40 TDP1 no CPT 18.4µM, HT1080 IDH1KD tx inactive and HT1080NT lethal inactive.
Screening O=C(NC1CCCc2c1cnn2-c1cc(F)cc(F)c1)c1ccncc1 (stereo not drawn) returned IL-1B inflam inh inactive, DT40 TDP1 CPT inactive, DT40 TDP1 no CPT inactive, ELG1 DNA repair inactive, HT1080 IDH1KD tx inactive and HT1080NT lethal inactive.

From PubChem BioAssay
